The record followed here is PubChem BioAssay (NCI).

Assay [1] can be described thus: NCI Yeast Anticancer Drug Screen. Data for the rad50 strain (AID 155).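 Note: 0% = growth of vehicle-only cultures of the same strain.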 As to conditions: S. cerevisiae rad50 strain growth inhibition, active compounds read high; at 50.0 µM unless noted. The method, boiled down: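 Cells are treated with compound, grown, and their growth is then scored against vehicle-only cultures of the same repair-deficient yeast strain.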
A short description of assay [2]: NCI Yeast Anticancer Drug Screen. Data for the mec2-1 strain (AID 157). As to conditions: S. cerevisiae mec2-1 strain, active compounds read high; at 50.0 µM unless noted. The method, boiled down: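 Yeast mec2-1 mutant treated with compound. Readout: growth inhibition vs vehicle controls.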
Assay [3] can be described thus: NCI Yeast Anticancer Drug Screen. Data for the sgs1 mgt1 strain (AID 161).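 Note: 0% = growth of cultures given vehicle only.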 Particulars: S. cerevisiae sgs1 mgt1 strain, active compounds read high; at 50.0 µM unless noted. The method in brief: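 Read-out: growth inhibition vs vehicle controls. Cells: mutant yeast strain deficient in DNA damage repair.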
Assay [4] is described as follows: NCI Yeast Anticancer Drug Screen. Data for the cln2 rad14 strain (AID 165).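 Note: 0% = growth equal to vehicle treated cultures.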 Particulars: S. cerevisiae cln2 rad14 strain, active compounds read high; at 50.0 µM unless noted. The method, boiled down:
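cln2 rad14 yeast strain; compound exposure; growth inhibition read vs vehicle controls.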

A short description of assay [5]: NCI Yeast Anticancer Drug Screen. Data for the bub3 strain (AID 167). As to conditions: S. cerevisiae bub3 mutant strain, active compounds read high; at 50.0 µM unless noted. The method in brief: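 Part of a panel of yeast mutants defective in DNA damage repair or cell cycle regulation. Each strain is grown with compound, and inhibition is calculated relative to solvent-treated cultures.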

Assay [6] can be described thus: NCI Yeast Anticancer Drug Screen. Data for the mlh1 rad18 strain (AID 175). As to conditions: S. cerevisiae mlh1 rad18 strain growth inhibition, active compounds read high; at 50.0 µM unless noted. The method, boiled down:
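Yeast w/ defined DNA-repair lesions; compound exposure; growth vs vehicle controls → % inhibition.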

Each structure is given as a SMILES string. Where “and” joins values, the source holds several entries; their conditions need not be identical. Identical values can stand only once. The panel holds about 79,000 compounds, 15% with a hit somewhere; the sample as a whole holds those more often. Unmarked numbers belong to inactive results. Calls of active or inactive are those of the source. Cut-off read from the data, not from the text of the source: active = growth inhibition above about 70%; inactive = the rest.

As for `O=C(O)CCC(CC(=O)O)C(=O)O` (stereo not given), the growth inhibition was 19.1% in assay [1]; 4.95% in assay [2]; 16% in assay [3]; 13.7% in assay [4]; 23.9% in assay [5]; 15.4% in assay [6].
As for `CC(=O)c1oc2cc([N+](=O)[O-])c3ccccc3c2c1C`, the growth inhibition in assay [1] was 14.7%; in assay [2], -8.55%; in assay [3], 26.3%; in assay [4], 11.6%; in assay [5] it was -5.35%; in assay [6], 40.1%.
In the case of `CCC(Cl)COP(=O)(OCC(Cl)CC)O/C(C)=C(\C)OP(=O)(OCC(Cl)CC)OCC(Cl)CC` (stereo not given), the growth inhibition in assay [1] was 13.8%; in assay [2] it was 13.3%; in assay [3], 27.4%; in assay [4] it was 9.7%; in assay [5], 0.4%; in assay [6], -1.7%.
Turning to `CCCCCCCCN(CCCCCCCC)CC(O)c1ccnc2c(Cl)cc(Cl)cc12` (stereo not given), the growth inhibition in assay [1] was 16.5%; in assay [2] it was 15.2%; in assay [3] it was 43.2%; in assay [4] it was 5.7%; in assay [5] it was 4.85%; in assay [6] it was 33.3%.
On to `CC(C)=C(Nc1ccccc1)NC(C)C`, for which the growth inhibition in assay [1] was 47.4%; in assay [2] it was -19.1%; in assay [3] it was -28.4%; in assay [4] it was -16.2%; in assay [5] it was -40.6%; in assay [6], -3.15%.
As to `CN(C)C(=O)NCCN(CCNC(=O)N(C)C)C(=O)N(C)C`, the growth inhibition in assay [1] is -1.7%; in assay [2], 13.2%; in assay [3] it was -0.9%; in assay [4], -28.3%; in assay [5], -18.8%; in assay [6], -4.15%.
Turning to `COC(=O)C(C(=O)OC)C1CCCC(=O)C1` (stereo not given), the growth inhibition in assay [1] was -2.3%; in assay [2], -10%; in assay [3] it was -10.6%; in assay [4] it was -6.7%; in assay [5] it was -24.7%; in assay [6], 13.8%.
Regarding `COC1CCC(OS(C)(=O)=O)C(C)O1` (stereo not given), the growth inhibition is 16.8% in assay [1]; -45.9% in assay [2]; 4.6% in assay [3]; -2.15% in assay [4]; -38.7% in assay [5]; 9.85% in assay [6].
`CCO[C@@H]1OC(=O)[C@H]2C(c3ccc(Cl)cc3)=NO[C@@H]12`: the growth inhibition in assay [1] was -13.4%; in assay [2] it was -33.7%; in assay [3], 0.05%; in assay [4], 3.6%; in assay [5] it was 29.8%; in assay [6], -4.9%.
With `CCOC(=O)c1[nH]c(=S)n(C)c1C(=O)OCC`, the growth inhibition in assay [1] was -12.9%; in assay [2] it was 6.75%; in assay [3], 29.1%; in assay [4], -33%; in assay [5], 8.1%; in assay [6], 0.55%.
In the case of `CC(C)NCC(O)COc1cccc2[nH]c3ccccc3c12` (stereo not given), the growth inhibition in assay [1] is -2.75%; in assay [2] it was -8.45%; in assay [3] it was -8.5%; in assay [4], -36.4%; in assay [5], -0.8%; in assay [6] it was -0.4%.
Regarding `CC(C)C(=O)Nc1ccc(S(=O)(=O)Nc2ccc(N)cc2O)cc1`, the growth inhibition is -6.8% in assay [1]; 6.6% in assay [2]; 25.1% in assay [3]; 1.25% in assay [4]; 20.1% in assay [5]; -0.75% in assay [6].
In the case of `Cc1ccc2c(N=Nc3ccc(C(=N)N)cc3)ccc(O)c2n1`, the growth inhibition in assay [1] was 99.3% (active); in assay [2] it was 99.4% (active); in assay [3], 99.5% (active); in assay [4], 98.2% (active); in assay [5], 99.2% (active); in assay [6], 99.2% (active).
For the compound `NCC(O)C(O)C(O)CO` (stereo not given), the growth inhibition was 6.15% in assay [1]; -6% in assay [2]; -1.3% in assay [3]; -20% in assay [4]; 9.1% in assay [5]; -8.8% in assay [6].
Turning to `c1ccc2c(c1)/C(=N/c1nccs1)N/C2=N\c1nccs1`, the growth inhibition in assay [1] was 14.1%; in assay [2], -6.35%; in assay [3], -12.2%; in assay [4], -25.6%; in assay [5] it was 13.1%; in assay [6], -6.65%.
`c1ccc(NN=Nc2ncnc3nc[nH]c23)cc1`: the growth inhibition in assay [1] is 3.35%; in assay [2] it was 5.9%; in assay [3], -2.2%; in assay [4], -11.8%; in assay [5], 7.7%; in assay [6] it was 2.7%.
On to `O=c1c2ccccc2[nH]c(=S)n1CCc1ccccn1`, for which the growth inhibition was 2.35% in assay [1]; 6.9% in assay [2]; 64.6% in assay [3]; 8.55% in assay [4]; 14.3% in assay [5]; -7.65% in assay [6].
For `N#Cc1cc2c(N)ncnc2nc1N1CCCC1`, the growth inhibition is -43.7% in assay [1]; -61.8% in assay [2]; -13.3% in assay [3]; -2.25% in assay [4]; 5.35% in assay [5]; -26.2% in assay [6].
As for `CC(CCCCCOC(=O)Nc1ccccc1)OC(=O)Nc1ccccc1` (stereo not given), the growth inhibition is 6.2% in assay [1]; -12.3% in assay [2]; -3.1% in assay [3]; 0.75% in assay [4]; 1.15% in assay [5]; 2.6% in assay [6].
Consider `Cc1cc(-c2ccc(N=Nc3ccc4c(S(=O)(=O)O)cc(S(=O)(=O)O)c(N)c4c3O)c(C)c2)ccc1N=Nc1ccc2c(S(=O)(=O)O)cc(S(=O)(=O)O)c(N)c2c1O`, for which the growth inhibition is -137% and -0.25% in assay [1]; -40.7% and -71.1% in assay [2]; -56.4% and -33.9% in assay [3]; -147% and -4.9% in assay [4]; -118% and -26.3% in assay [5]; -49.2% and -11.2% in assay [6].
